ChEMBL document CHEMBL5724796, “Tm Shift (DSF) assay results for EUbOPEN Chemogenomics Library” (2024)
Residues, ends and D or L forms follow the SMILES beside them.

What was measured:
Conditions in all cases: Compound concentration 20.0 uM
[1] = molecular target: Tyrosine-protein kinase ABL1 (Homo sapiens) (UniProt P00519)
[2] = molecular target: Bromodomain-containing protein 4 (Homo sapiens) (UniProt O60885)
[3] = molecular target: Cyclin-dependent kinase 2 (Homo sapiens) (UniProt P24941)
[4] = molecular target: Casein kinase I isoform delta (Homo sapiens) (UniProt P48730)
[5] = molecular target: Glycogen synthase kinase-3 beta (Homo sapiens) (UniProt P49841)
[6] = molecular target: Mitogen-activated protein kinase 1 (Homo sapiens) (UniProt P28482)
[7] = molecular target: T1, Aurora kinase A (Homo sapiens) (UniProt O14965)
T1 sequence (whole entry): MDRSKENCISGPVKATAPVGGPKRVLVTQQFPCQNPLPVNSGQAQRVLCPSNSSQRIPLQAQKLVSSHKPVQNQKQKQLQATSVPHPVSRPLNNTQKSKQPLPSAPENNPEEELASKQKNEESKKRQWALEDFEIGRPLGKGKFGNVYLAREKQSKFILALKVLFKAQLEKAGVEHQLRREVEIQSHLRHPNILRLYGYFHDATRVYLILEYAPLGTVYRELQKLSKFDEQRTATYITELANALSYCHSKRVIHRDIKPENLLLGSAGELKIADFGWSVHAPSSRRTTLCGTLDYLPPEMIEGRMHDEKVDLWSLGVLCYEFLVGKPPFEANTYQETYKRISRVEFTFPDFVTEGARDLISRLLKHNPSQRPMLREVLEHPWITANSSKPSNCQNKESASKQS

[8] = molecular target: T2, Transcription intermediary factor 1-alpha (Homo sapiens) (UniProt O15164)
T2 sequence (whole entry): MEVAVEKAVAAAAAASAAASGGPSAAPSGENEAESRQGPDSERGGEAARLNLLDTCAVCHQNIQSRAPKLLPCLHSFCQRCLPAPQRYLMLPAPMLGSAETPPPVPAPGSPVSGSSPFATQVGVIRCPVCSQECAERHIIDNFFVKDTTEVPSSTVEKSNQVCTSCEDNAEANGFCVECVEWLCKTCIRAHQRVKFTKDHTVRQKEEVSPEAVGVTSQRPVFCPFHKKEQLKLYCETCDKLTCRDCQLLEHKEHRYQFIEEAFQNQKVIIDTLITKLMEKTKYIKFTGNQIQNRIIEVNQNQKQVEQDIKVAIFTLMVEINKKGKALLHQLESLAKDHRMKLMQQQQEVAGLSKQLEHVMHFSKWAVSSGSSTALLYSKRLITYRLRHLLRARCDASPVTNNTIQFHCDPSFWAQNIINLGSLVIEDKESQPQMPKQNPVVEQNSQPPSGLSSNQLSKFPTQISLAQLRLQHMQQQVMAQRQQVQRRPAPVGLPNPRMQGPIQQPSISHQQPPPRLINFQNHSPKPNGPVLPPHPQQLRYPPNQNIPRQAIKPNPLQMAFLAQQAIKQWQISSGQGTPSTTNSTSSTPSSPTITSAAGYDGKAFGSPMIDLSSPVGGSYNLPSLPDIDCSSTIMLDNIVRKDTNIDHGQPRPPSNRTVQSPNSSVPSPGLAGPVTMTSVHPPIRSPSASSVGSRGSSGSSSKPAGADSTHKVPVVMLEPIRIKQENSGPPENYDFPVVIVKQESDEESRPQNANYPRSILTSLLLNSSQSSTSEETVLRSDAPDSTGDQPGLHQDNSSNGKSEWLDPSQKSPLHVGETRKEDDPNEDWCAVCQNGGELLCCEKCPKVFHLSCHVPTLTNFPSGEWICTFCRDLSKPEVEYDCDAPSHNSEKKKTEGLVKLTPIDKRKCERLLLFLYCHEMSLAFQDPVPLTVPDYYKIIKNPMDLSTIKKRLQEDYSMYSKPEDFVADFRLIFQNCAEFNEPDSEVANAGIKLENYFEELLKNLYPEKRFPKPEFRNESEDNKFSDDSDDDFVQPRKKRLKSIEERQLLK

Tyrosine-protein kinase ABL1 (Homo sapiens), sequence (P00519 whole entry): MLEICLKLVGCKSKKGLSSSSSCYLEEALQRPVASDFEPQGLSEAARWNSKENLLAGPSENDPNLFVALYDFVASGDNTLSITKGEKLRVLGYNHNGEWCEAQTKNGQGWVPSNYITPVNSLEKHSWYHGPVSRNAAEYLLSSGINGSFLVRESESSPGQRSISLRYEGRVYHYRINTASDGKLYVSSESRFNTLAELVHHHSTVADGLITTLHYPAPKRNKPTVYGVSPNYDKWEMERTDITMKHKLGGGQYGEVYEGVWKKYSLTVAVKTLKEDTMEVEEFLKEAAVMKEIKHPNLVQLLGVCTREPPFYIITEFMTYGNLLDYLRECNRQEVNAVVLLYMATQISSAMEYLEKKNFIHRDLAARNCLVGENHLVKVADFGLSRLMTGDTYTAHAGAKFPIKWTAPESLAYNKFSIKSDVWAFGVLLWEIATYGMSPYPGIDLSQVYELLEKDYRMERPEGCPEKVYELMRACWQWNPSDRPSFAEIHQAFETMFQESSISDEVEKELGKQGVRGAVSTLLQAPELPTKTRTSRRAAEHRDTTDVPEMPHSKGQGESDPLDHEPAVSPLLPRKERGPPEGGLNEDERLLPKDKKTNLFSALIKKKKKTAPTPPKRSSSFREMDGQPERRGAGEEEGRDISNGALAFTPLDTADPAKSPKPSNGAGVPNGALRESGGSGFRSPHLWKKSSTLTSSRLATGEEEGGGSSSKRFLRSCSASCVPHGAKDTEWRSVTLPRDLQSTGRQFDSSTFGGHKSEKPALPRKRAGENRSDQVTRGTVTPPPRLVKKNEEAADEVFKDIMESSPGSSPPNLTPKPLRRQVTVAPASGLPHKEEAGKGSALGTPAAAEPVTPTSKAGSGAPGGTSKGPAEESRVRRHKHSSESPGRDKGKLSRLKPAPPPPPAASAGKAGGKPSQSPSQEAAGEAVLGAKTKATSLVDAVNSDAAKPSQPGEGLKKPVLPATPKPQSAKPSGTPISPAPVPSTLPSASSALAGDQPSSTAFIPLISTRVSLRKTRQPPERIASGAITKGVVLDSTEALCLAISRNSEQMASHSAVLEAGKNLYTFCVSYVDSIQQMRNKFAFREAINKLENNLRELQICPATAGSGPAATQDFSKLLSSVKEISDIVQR
Casein kinase I isoform delta (Homo sapiens), sequence (P48730 whole entry, looked up, canonical isoform): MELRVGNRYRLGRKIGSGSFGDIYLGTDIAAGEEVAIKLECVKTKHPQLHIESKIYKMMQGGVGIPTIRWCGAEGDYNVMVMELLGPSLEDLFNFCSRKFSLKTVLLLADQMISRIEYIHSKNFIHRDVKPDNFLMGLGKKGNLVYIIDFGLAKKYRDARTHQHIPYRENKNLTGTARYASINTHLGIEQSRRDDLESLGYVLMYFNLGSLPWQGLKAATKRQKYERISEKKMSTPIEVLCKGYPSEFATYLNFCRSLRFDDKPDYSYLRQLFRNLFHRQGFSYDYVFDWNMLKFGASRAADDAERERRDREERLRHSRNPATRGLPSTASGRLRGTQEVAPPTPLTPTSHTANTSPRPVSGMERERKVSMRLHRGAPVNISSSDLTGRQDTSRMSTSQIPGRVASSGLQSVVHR
Mitogen-activated protein kinase 1 (Homo sapiens), sequence (P28482 whole entry): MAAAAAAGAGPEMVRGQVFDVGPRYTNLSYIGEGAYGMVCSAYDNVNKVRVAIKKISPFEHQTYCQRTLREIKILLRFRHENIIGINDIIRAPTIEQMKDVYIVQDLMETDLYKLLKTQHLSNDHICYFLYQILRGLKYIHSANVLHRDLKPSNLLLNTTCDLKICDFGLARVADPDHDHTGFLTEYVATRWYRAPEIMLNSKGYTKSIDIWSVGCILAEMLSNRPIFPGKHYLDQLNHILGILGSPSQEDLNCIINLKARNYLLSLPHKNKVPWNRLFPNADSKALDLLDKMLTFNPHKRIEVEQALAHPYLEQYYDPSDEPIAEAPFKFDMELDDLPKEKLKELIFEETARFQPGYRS
Glycogen synthase kinase-3 beta (Homo sapiens), sequence (P49841 whole entry, looked up): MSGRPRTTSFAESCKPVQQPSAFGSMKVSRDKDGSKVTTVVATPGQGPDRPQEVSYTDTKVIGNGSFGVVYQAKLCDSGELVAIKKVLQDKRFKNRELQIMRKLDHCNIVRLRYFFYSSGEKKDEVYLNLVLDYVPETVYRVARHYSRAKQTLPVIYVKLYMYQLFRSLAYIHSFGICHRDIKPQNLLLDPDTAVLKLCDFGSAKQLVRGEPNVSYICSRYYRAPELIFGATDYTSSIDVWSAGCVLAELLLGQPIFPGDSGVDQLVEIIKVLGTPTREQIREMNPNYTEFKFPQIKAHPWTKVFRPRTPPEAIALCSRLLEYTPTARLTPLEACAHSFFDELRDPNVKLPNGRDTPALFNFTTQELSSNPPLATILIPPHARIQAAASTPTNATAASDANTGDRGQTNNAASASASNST

Cn1cc(C(=O)Nc2ccc([C@@H]3C[C@H]3NCC3CC3)cc2)cn1
ΔTm [1]: 0.52 °C
ΔTm [2]: -3.07 °C
ΔTm [3]: 0.01 °C
ΔTm [4]: -0.16 °C
ΔTm [5]: -0.77 °C
ΔTm [6]: 0.06 °C
ΔTm [7]: -2.24 °C
ΔTm [8]: 0.47 °C

Oc1ccc(-c2c(-c3ccccc3)nn3c(C(F)(F)F)cc(C(F)(F)F)nc23)cc1
ΔTm [1]: 2.06 °C
ΔTm [2]: -1.27 °C
ΔTm [3]: 0.46 °C
ΔTm [4]: 0.39 °C
ΔTm [5]: -0.06 °C
ΔTm [6]: -0.2 °C
ΔTm [7]: -0.53 °C
ΔTm [8]: -0.6 °C

Cc1c(F)c(N)cc(C(=O)Nc2cc(-n3cc(C(=O)NCCCN4CCOCC4)nn3)ccc2N2CCN(C)CC2)c1Cl
ΔTm [1]: 0.14 °C
ΔTm [2]: -3.1 °C
ΔTm [3]: 0.07 °C
ΔTm [4]: 0.04 °C
ΔTm [5]: -0.82 °C
ΔTm [6]: 0.14 °C
ΔTm [7]: -2.25 °C
ΔTm [8]: -0.56 °C

CN1C[C@@H]2[C@H](C1)[C@H]2CN(Cc1ccc(F)c(Cl)c1)C(=O)c1cn(C)cn1
ΔTm [1]: 0.53 °C
ΔTm [2]: -2.2 °C
ΔTm [3]: 0.3 °C
ΔTm [4]: -0.21 °C
ΔTm [5]: 0.04 °C
ΔTm [6]: 0.19 °C
ΔTm [7]: -1.34 °C
ΔTm [8]: -1.48 °C

C[C@H]1CO[C@@H]2Cn3cc(C(=O)NCc4ccc(F)cc4F)c(=O)c(O)c3C(=O)N12
ΔTm [1]: 0.13 °C
ΔTm [2]: -2.15 °C
ΔTm [3]: 0.09 °C
ΔTm [4]: -0.04 °C
ΔTm [5]: -0.88 °C
ΔTm [6]: 0.4 °C
ΔTm [7]: -0.95 °C
ΔTm [8]: 0.47 °C

CN(C)CC(c1ccc(O)cc1)C1(O)CCCCC1 (stereo unspecified)
ΔTm [1]: 0.19 °C
ΔTm [2]: -2.16 °C
ΔTm [3]: 0.04 °C
ΔTm [4]: -0.35 °C
ΔTm [5]: -1.41 °C
ΔTm [6]: 0.1 °C
ΔTm [7]: -1.27 °C
ΔTm [8]: 0.3 °C

CC(C)C(=O)SCCCCCCC(=O)Nc1nc(-c2ccccc2)cs1
ΔTm [1]: 0.63 °C
ΔTm [2]: -1.46 °C
ΔTm [3]: 0.18 °C
ΔTm [4]: 0.04 °C
ΔTm [5]: 1.11 °C
ΔTm [6]: -0.16 °C
ΔTm [7]: -0.57 °C
ΔTm [8]: -0.48 °C

O=C(NCc1ccc(F)cc1)C1CCN(S(=O)(=O)c2cc(Cl)cc(Cl)c2)CC1
ΔTm [1]: 0.19 °C
ΔTm [2]: 1.03 °C
ΔTm [3]: 0.65 °C
ΔTm [4]: -0.2 °C
ΔTm [5]: -0.78 °C
ΔTm [6]: 1.32 °C
ΔTm [7]: -1.86 °C
ΔTm [8]: 0.75 °C

O=C(c1cc(Cc2n[nH]c(=O)c3ccccc23)ccc1F)N1CC(CNC2CC2)C1
ΔTm [1]: 0.54 °C
ΔTm [2]: -1.65 °C
ΔTm [3]: 0.08 °C
ΔTm [4]: -0.14 °C
ΔTm [5]: -0.61 °C
ΔTm [6]: 0.06 °C
ΔTm [7]: -2.47 °C
ΔTm [8]: 0.44 °C

CC(=O)N[C@@H](CC(=O)O)C(=O)N[C@@H](CCC(=O)O)C(=O)N[C@H](C(=O)N[C@@H](CC(=O)O)C(=O)CCl)C(C)C
ΔTm [1]: 0.1 °C
ΔTm [2]: -2.64 °C
ΔTm [3]: -0.35 °C
ΔTm [4]: -0.06 °C
ΔTm [5]: 0.4 °C
ΔTm [6]: -0.58 °C
ΔTm [7]: -1.91 °C
ΔTm [8]: -0.93 °C

CNCc1ccc(-c2cc3cc(F)cc(C(N)=O)c3o2)cc1
ΔTm [1]: 0.6 °C
ΔTm [2]: -0.09 °C
ΔTm [3]: 1.2 °C
ΔTm [4]: 0.55 °C
ΔTm [5]: 0.51 °C
ΔTm [6]: 0.83 °C
ΔTm [7]: -1.29 °C
ΔTm [8]: 0.67 °C

CC(=O)N[C@@H](Cc1ccc(O)cc1)C(=O)N[C@H](C(=O)N[C@@H](C)C(=O)N[C@@H](CC(=O)O)C(=O)COC(=O)c1c(C)cccc1C)C(C)C
ΔTm [1]: 0.26 °C
ΔTm [2]: -2.81 °C
ΔTm [3]: 0.14 °C
ΔTm [4]: 0.17 °C
ΔTm [5]: -0.23 °C
ΔTm [6]: -0.06 °C
ΔTm [7]: -0.54 °C
ΔTm [8]: -0.84 °C

CC(=O)N[C@@H](CC(C)C)C(=O)N[C@@H](CCC(=O)O)C(=O)N[C@H](C(=O)N[C@H](C=O)CC(=O)O)C(C)C (Ac-LEVD-aldehyde)
ΔTm [1]: 0.2 °C
ΔTm [2]: -2.55 °C
ΔTm [3]: -0.57 °C
ΔTm [4]: 0.25 °C
ΔTm [5]: -2.05 °C
ΔTm [6]: -0.12 °C
ΔTm [7]: -1.87 °C
ΔTm [8]: -2.52 °C

N#Cc1c(N)[nH]c2cc(/C=C/c3cccc(F)c3)ccc12
ΔTm [1]: 1.1 °C
ΔTm [2]: 3.17 °C
ΔTm [3]: 2.67 °C
ΔTm [4]: -0.33 °C
ΔTm [5]: -0.5 °C
ΔTm [6]: 1.9 °C
ΔTm [7]: 0.33 °C
ΔTm [8]: 1.03 °C

CCOC(=O)NCCCC(=O)NCCc1ccccc1
ΔTm [1]: 0.36 °C
ΔTm [2]: -0.9 °C
ΔTm [3]: -0.09 °C
ΔTm [4]: 0.24 °C
ΔTm [5]: 0.15 °C
ΔTm [6]: 0.16 °C
ΔTm [7]: -1.13 °C
ΔTm [8]: -0.68 °C

COc1cc(O)cc(CN2CCc3c(cc(Cn4ccn(C)c4=N)cc3-c3ccc(F)cc3C)C2=O)c1
ΔTm [1]: 0.41 °C
ΔTm [2]: -3.72 °C
ΔTm [3]: -0.56 °C
ΔTm [4]: -0.83 °C
ΔTm [5]: -0.55 °C
ΔTm [6]: 0.04 °C
ΔTm [7]: -2.93 °C
ΔTm [8]: -1.53 °C

COc1ccccc1C(=O)Nc1cc2c(cc1N1CCNC[C@H]1C)n(C)c(=O)n2C
ΔTm [1]: 0.51 °C
ΔTm [2]: 1.74 °C
ΔTm [3]: 0.17 °C
ΔTm [4]: 0.91 °C
ΔTm [5]: 0.41 °C
ΔTm [6]: 0.25 °C
ΔTm [7]: -0.29 °C
ΔTm [8]: 0.27 °C

O=C(C1CC1)N1CCN(Cn2sc3ccccc3c2=O)CC1
ΔTm [1]: -7.31 °C
ΔTm [2]: -4.76 °C
ΔTm [3]: -3.3 °C
ΔTm [4]: -0.26 °C
ΔTm [5]: 0 °C
ΔTm [6]: -4.19 °C
ΔTm [7]: -1.92 °C
ΔTm [8]: 0 °C

O=c1[nH][nH]c(=O)c2cc(OCC3CCCCC3)ccc12
ΔTm [1]: 2.06 °C
ΔTm [2]: -1.15 °C
ΔTm [3]: 1.01 °C
ΔTm [4]: -0.01 °C
ΔTm [5]: 2.16 °C
ΔTm [6]: 0.61 °C
ΔTm [7]: -0.19 °C
ΔTm [8]: 1.88 °C

COc1cccc(OC)c1S(=O)(=O)Nc1noc2cc(Cn3cccn3)cc(OC)c12
ΔTm [1]: 0.73 °C
ΔTm [2]: -2.01 °C
ΔTm [3]: 0.06 °C
ΔTm [4]: -0.03 °C
ΔTm [5]: -1.16 °C
ΔTm [6]: 0.02 °C
ΔTm [7]: -0.5 °C
ΔTm [8]: -1.5 °C

Cn1ncnc1[C@H]1C2=c3c(cc(F)cc3=N[C@@H]1c1ccc(F)cc1)C(=O)NN2
ΔTm [1]: 0.89 °C
ΔTm [2]: 0.71 °C
ΔTm [3]: 0.22 °C
ΔTm [4]: -0.5 °C
ΔTm [5]: 0.19 °C
ΔTm [6]: 0.14 °C
ΔTm [7]: -1.59 °C
ΔTm [8]: 0.57 °C

Cc1cc(C)c(CNC(=O)c2cc(Cl)c3c(c2C)O[C@@](C)([C@H]2CC[C@H](N(C)C)CC2)O3)c(=O)[nH]1
ΔTm [1]: 0.37 °C
ΔTm [2]: -1.88 °C
ΔTm [3]: 0.46 °C
ΔTm [4]: 0.43 °C
ΔTm [5]: -0.76 °C
ΔTm [6]: 0.07 °C
ΔTm [7]: -0.52 °C
ΔTm [8]: -2.02 °C
